Assay results reported in PubChem BioAssay (NCATS).
Inconclusive results are not listed. The source made the active and inactive calls. The call rests on the fitted dose curve; in most records, active means well fitted curve in the direction sought with a large enough effect; inconclusive means small, poorly fitted or top-dose-only effect, or another doubt; inactive means no such curve, though single readings can be large; an effect the other way counts as inactive or inconclusive.

How the values were obtained:
[1] = Quantitative High-Throughput drug screen in 47 multiple myeloma cell lines against the NCATS MIPE library collection: KHM11_PLB cell viability assay (AID 1918962); further: nearly all actives have a fitted effect of over 35% in size
Procedure, shortened: (§1)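 Approved and investigational drugs from MIPE 4.0 were added by pin tool to 500 cells per well. After 48 hours at 37C, ATP-based CellTiter-Glo luminescence indicated remaining viability.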

[2] = Quantitative High-Throughput drug screen in 47 multiple myeloma cell lines against the NCATS MIPE library collection: JIM3_ECACC cell viability assay (AID 1918963; further: nearly all actives have a fitted effect of over 35% in size)
Procedure, shortened: as §1

[3] = Quantitative High-Throughput drug screen in 47 multiple myeloma cell lines against the NCATS MIPE library collection: JIM1_ECACC cell viability assay (AID 1918964)
Procedure, shortened: (§2)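 Primary qHTS used for cherry-picking: cells at 500/well, library compounds for 48 h (37C, 5% CO2), luminescent ATP assay.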

[4] = Quantitative High-Throughput drug screen in 47 multiple myeloma cell lines against the NCATS MIPE library collection: H1112_PLB cell viability assay (AID 1918967; further: nearly all actives have a fitted effect of over 30% in size)
Procedure, shortened: as §2

[5] = Quantitative High-Throughput drug screen in 47 multiple myeloma cell lines against the NCATS MIPE library collection: KMS27_JCRB cell viability assay (AID 1918970); details: KMS27 myeloma cells, CellTiter-Glo ATP viability, 48 h; viability (% of DMSO): at 45.8 µM (top of the series); further: nearly all actives have a fitted effect of over 30% in size
Procedure, shortened: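 Myeloma cells (500 per well) were exposed to MIPE 4.0 compounds for 48 h at 37 °C, 5% CO2; viability was read as ATP luminescence with CellTiter-Glo, normalized to DMSO-only (100%) and media-only (0%) wells.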

[6] = Quantitative High-Throughput drug screen in 47 multiple myeloma cell lines against the NCATS MIPE library collection: MMM1_PLB cell viability assay (AID 1918976); further: nearly all actives have a fitted effect of over 35% in size
Procedure, shortened: (§3)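 ATP-based luminescence (CellTiter-Glo, 5 min RT incubation) quantified surviving cells following two days' treatment with MIPE 4.0 agents at 37 °C, 5% CO2.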

[7] = Quantitative High-Throughput drug screen in 47 multiple myeloma cell lines against the NCATS MIPE library collection: MOLP8_DSMZ cell viability assay (AID 1918977); further: nearly all actives have a fitted effect of over 45% in size
Procedure, shortened: as §3

[8] = Quantitative High-Throughput drug screen in 47 multiple myeloma cell lines against the NCATS MIPE library collection: NCIH929_DSMZ cell viability assay (AID 1918978); further: nearly all actives have a fitted effect of over 35% in size
Procedure, shortened: as §3

[9] = Quantitative High-Throughput drug screen in 47 multiple myeloma cell lines against the NCATS MIPE library collection: OCIMY1_PLB cell viability assay (AID 1918979); further: nearly all actives have a fitted effect of over 35% in size
Procedure, shortened: as §3

[10] = Quantitative High-Throughput drug screen in 47 multiple myeloma cell lines against the NCATS MIPE library collection: JJN3_DSMZ cell viability assay (AID 1918966; further: nearly all actives have a fitted effect of over 50% in size)
Procedure, shortened: as §2

[11] = Quantitative High-Throughput drug screen in 47 multiple myeloma cell lines against the NCATS MIPE library collection: Karpas25_ECACC cell viability assay (AID 1918968; further: nearly all actives have a fitted effect of over 35% in size)
Procedure, shortened: as §2

[12] = Quantitative High-Throughput drug screen in 47 multiple myeloma cell lines against the NCATS MIPE library collection: KMS12BM_JCRB cell viability assay (AID 1918971); further: nearly all actives have a fitted effect of over 35% in size
Procedure, shortened: (§4)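 We plated 500 myeloma cells per well, pinned in MIPE 4.0 compounds, and incubated for 48 hours at 37C. ATP was then quantified with CellTiter-Glo, with DMSO and media-only wells defining 100% and 0%.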

[13] = Quantitative High-Throughput drug screen in 47 multiple myeloma cell lines against the NCATS MIPE library collection: KMS12PE_JCRB cell viability assay (AID 1918972); further: nearly all actives have a fitted effect of over 30% in size
Procedure, shortened: (§5)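 Inhibition of cell viability is measured here. Each line was plated at 500 cells per well, treated with MIPE 4.0 drugs, kept 48 hours at 37C, then assayed for ATP content by CellTiter-Glo luminescence.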

[14] = Quantitative High-Throughput drug screen in 47 multiple myeloma cell lines against the NCATS MIPE library collection: KMS20_JCRB cell viability assay (AID 1918973); further: nearly all actives have a fitted effect of over 45% in size
Procedure, shortened: as §2

[15] = Quantitative High-Throughput drug screen in 47 multiple myeloma cell lines against the NCATS MIPE library collection: KMS26_JCRB cell viability assay (AID 1918975); further: nearly all actives have a fitted effect of over 45% in size
Procedure, shortened: as §4

[16] = Quantitative High-Throughput drug screen in 47 multiple myeloma cell lines against the NCATS MIPE library collection: MM1R_ATCC cell viability assay (AID 1918981); further: nearly all actives have a fitted effect of over 35% in size
Procedure, shortened: as §3

[17] = Quantitative High-Throughput drug screen in 47 multiple myeloma cell lines against the NCATS MIPE library collection: INA6_PLB cell viability assay (AID 1918965; further: nearly all actives have a fitted effect of over 55% in size)
Procedure, shortened: as §5

[18] = Quantitative High-Throughput drug screen in 47 multiple myeloma cell lines against the NCATS MIPE library collection: MM1S_ATCC cell viability assay (AID 1918980); further: nearly all actives have a fitted effect of over 45% in size
Procedure, shortened: as §3

[19] = Quantitative High-Throughput drug screen in 47 multiple myeloma cell lines against the NCATS MIPE library collection: KMS21BM_JCRB cell viability assay (AID 1918974); details: ATP luminescence, 48 h; viability: at 45.8 µM (top of the series)
Procedure, shortened: as §2
Potency means the concentration at half of the fitted maximal effect.

SMILES	Potency [1]	Potency [2]	Potency [3]	Potency [4]	Potency [5]	Potency [6]	Potency [7]	Potency [8]	Potency [9]	Potency [10]	Potency [11]	Potency [12]	Potency [13]	Potency [14]	Potency [15]	Potency [16]	Potency [17]	Potency [18]	Potency [19]
CC(Oc1ccc(O)cc1)(P(=O)(O)O)P(=O)(O)O	inactive	inactive	inactive	inactive	inactive	inactive	inactive	inactive	inactive										
CC(=O)OCC(=O)[C@@]1(O)CC[C@H]2[C@@H]3CCC4=CC(=O)CC[C@]4(C)[C@@H]3C(=O)C[C@@]21C	inactive	inactive	inactive	inactive	inactive		inactive	inactive	inactive	inactive	inactive	inactive	inactive	inactive	inactive	inactive			
Nc1nc2c(c(=O)[nH]1)N(C=O)[C@H](CNc1ccc(C(=O)N[C@@H](CCC(=O)O)C(=O)O)cc1)CN2	inactive	inactive	inactive	inactive	inactive			inactive	inactive		inactive	inactive					inactive		
O=C(NCc1ccccc1)[C@H](Cc1ccccc1)NC(=O)[C@@H]1O[C@@H]1C(=O)NCCc1ccc(O)cc1	inactive	inactive	18.7 µM (active)	inactive		20.9 µM (active)		inactive			23.5 µM (active)					10.5 µM (active)		1.18 µM (active)	
Cc1cnn(C)c1C(=O)Nc1cc(Nc2ccc3c(C=Cc4ccccn4)n[nH]c3c2)ccc1F	18.7 µM (active)	5.26 µM (active)	10.5 µM (active)	8.33 µM (active)		13.2 µM (active)		14.8 µM (active)		23.5 µM (active)	4.69 µM (active)				33.2 µM (active)		4.18 µM (active)	20.9 µM (active)	
C[C@@H]1CC[C@@]2(OC1)OC1CC3C4CC=C5CC(O)CCC5(C)C4CCC3(C)C1[C@@H]2C (some centres undefined)	inactive	inactive	inactive	inactive	inactive		inactive	inactive	inactive	inactive	inactive	inactive	inactive			inactive		inactive	
C=C(C)[C@@H]1CC[C@]2(C(=O)O)CC[C@]3(C)[C@H](CC[C@@H]4[C@@]5(C)CC[C@H](O)C(C)(C)[C@@H]5CC[C@]43C)[C@@H]12	3.72 µM (active)	inactive	inactive	inactive			inactive		inactive				0.0372 µM (active)		inactive	inactive	inactive	inactive	
COc1cc([C@@H]2c3cc4c(cc3[C@H](O)[C@H]3COC(=O)[C@@H]23)OCO4)cc(OC)c1OC	0.105 µM (active)	0.118 µM (active)		0.526 µM (active)			0.469 µM (active)	0.59 µM (active)		0.526 µM (active)	0.187 µM (active)	0.148 µM (active)		1.32 µM (active)	0.372 µM (active)	0.526 µM (active)	0.148 µM (active)	0.833 µM (active)	
CC[C@H]1OC(=O)[C@H](C)[C@@H](O[C@H]2C[C@@](C)(OC)[C@@H](O)[C@H](C)O2)[C@H](C)[C@@H](O[C@@H]2O[C@@H](C)C[C@H](N(C)C)[C@@H]2O)[C@](C)(O)C[C@@H](C)C(=O)[C@H](C)[C@@H](O)[C@]1(C)O	inactive	inactive	inactive	inactive	inactive		inactive		inactive				inactive		inactive			inactive	inactive
OCC(O)C(O)C(O)CO (centres undefined)	inactive	inactive		inactive	inactive			inactive	inactive	2.96 µM (active)	inactive		inactive		inactive	inactive	inactive	inactive	
FC(F)(F)c1ccc(Nc2nc3ccc(Oc4ccnc(-c5ncc(C(F)(F)F)[nH]5)c4)cc3[nH]2)cc1	20.9 µM (active)	23.5 µM (active)	11.8 µM (active)							20.9 µM (active)	20.9 µM (active)	18.7 µM (active)	14.8 µM (active)				18.7 µM (active)	20.9 µM (active)	
OCc1ccccc1O[C@@H]1O[C@H](CO)[C@H](O)[C@H](O)[C@H]1O	inactive	inactive	inactive		inactive			11.8 µM (active)	inactive		inactive		inactive	inactive	inactive	inactive	13.2 µM (active)	20.9 µM (active)	
N[C@H]1CN(c2c(F)cc3c(=O)c(C(=O)O)cn(C4C[C@@H]4F)c3c2Cl)CC12CC2 (some centres undefined)	inactive	inactive	inactive	inactive				inactive	inactive				inactive	inactive	16.6 µM (active)	inactive		inactive	
CCOC(=O)[C@H](CCc1ccccc1)N[C@@H](C)C(=O)N1[C@@H](C(=O)O)C[C@H]2CCC[C@@H]21	9.35 µM (active)	13.2 µM (active)	5.26 µM (active)	14.8 µM (active)	7.43 µM (active)	18.7 µM (active)		7.43 µM (active)	26.4 µM (active)		7.43 µM (active)	23.5 µM (active)	7.43 µM (active)	4.69 µM (active)		16.6 µM (active)	7.43 µM (active)	2.64 µM (active)	5.26 µM (active)
CC(C)(C)c1nc2c3cc[nH]c(=O)c3c3cc(F)ccc3c2[nH]1	1.48 µM (active)	1.87 µM (active)	inactive	1.18 µM (active)	inactive	0.662 µM (active)				0.662 µM (active)				1.32 µM (active)	0.0118 µM (active)		0.418 µM (active)	14.8 µM (active)	
C=CC1=C(C(=O)O)N2C(=O)[C@@H](NC(=O)C(=NO)c3csc(N)n3)[C@H]2SC1	inactive	inactive	inactive	inactive	inactive			inactive	inactive		inactive	inactive				inactive		inactive	
OCCNC1CCCc2c1[nH]c1ccc(-c3ccccc3)cc21 (centres undefined)	9.35 µM (active)	18.7 µM (active)		20.9 µM (active)	23.5 µM (active)	20.9 µM (active)		13.2 µM (active)	26.4 µM (active)	23.5 µM (active)	9.35 µM (active)	37.2 µM (active)	8.33 µM (active)	5.26 µM (active)		20.9 µM (active)	7.43 µM (active)	20.9 µM (active)	
NC(=O)c1cccc(-c2cccc(OC(=O)NC3CCCCC3)c2)c1	inactive	inactive	inactive	inactive			inactive	inactive	inactive	inactive		inactive		inactive				inactive	
C[C@H](NC(=O)C(C#N)=Cc1cccc(Br)n1)c1ccccc1	2.09 µM (active)	2.09 µM (active)		2.35 µM (active)	13.2 µM (active)	7.43 µM (active)	2.35 µM (active)	1.66 µM (active)	7.43 µM (active)	4.18 µM (active)	2.09 µM (active)	4.69 µM (active)	16.6 µM (active)	2.35 µM (active)	2.35 µM (active)	2.09 µM (active)	1.87 µM (active)	8.33 µM (active)	
O=c1c(O)c(-c2ccc(O)c(O)c2)oc2cc(O)ccc12	13.2 µM (active)	13.2 µM (active)		26.4 µM (active)		26.4 µM (active)	18.7 µM (active)	18.7 µM (active)	23.5 µM (active)	20.9 µM (active)	8.33 µM (active)	26.4 µM (active)				23.5 µM (active)	7.43 µM (active)	23.5 µM (active)	
CC(=O)O[C@@]12CO[C@H]1C[C@H](O)[C@@]1(C)C(=O)[C@H](O)C3=C(C)[C@@H](OC(=O)C(O)[C@@H](NC(=O)OC(C)(C)C)c4ccccc4)C[C@@](O)([C@@H](OC(=O)c4ccccc4)[C@@H]21)C3(C)C (some centres undefined)	inactive	inactive	inactive	inactive			inactive	inactive	inactive	inactive	inactive	inactive						inactive	
CN[C@@H]1C[C@H]2O[C@@](C)([C@H]1OC)n1c3ccccc3c3c4c(c5c6ccccc6n2c5c31)C(=O)N[C@H]4O	0.0296 µM (active)	0.148 µM (active)		0.526 µM (active)	0.148 µM (active)			0.118 µM (active)	0.935 µM (active)	1.66 µM (active)	0.132 µM (active)			0.148 µM (active)	1.66 µM (active)	0.372 µM (active)	0.0418 µM (active)	0.332 µM (active)	
C=C1C(=O)O[C@H]2[C@@H]1CCC(C)=CCC[C@@]1(C)O[C@@H]21	10.5 µM (active)	2.96 µM (active)		4.18 µM (active)	9.35 µM (active)			2.96 µM (active)	5.26 µM (active)	7.43 µM (active)	1.05 µM (active)	8.33 µM (active)		1.66 µM (active)	3.72 µM (active)	3.72 µM (active)	0.935 µM (active)	5.9 µM (active)	
COC(=O)[C@@H]1CC2=CC(=O)CC[C@]2(C)[C@@]23O[C@@H]2C[C@@]2(C)[C@H](CC[C@@]24CCC(=O)O4)[C@@H]13	inactive	inactive	inactive	inactive	inactive		inactive	inactive	inactive		inactive		inactive	inactive		inactive	inactive		
COc1cccc2c1C(=O)c1c(O)c3c(c(O)c1C2=O)C[C@@](O)(C(=O)CO)C[C@@H]3O[C@H]1C[C@H](N)[C@@H](O)[C@H](C)O1	0.743 µM (active)	0.935 µM (active)		0.59 µM (active)	0.935 µM (active)		0.372 µM (active)	0.235 µM (active)	1.66 µM (active)	0.662 µM (active)	0.418 µM (active)	0.469 µM (active)	2.35 µM (active)	0.166 µM (active)		0.118 µM (active)	0.166 µM (active)	0.0662 µM (active)	
